Assay outcomes from PubChem BioAssay.
Hits are enriched below; roughly 1.6% of the tested compounds scored in any of these assays.
KCNQ2 block: inhibitors of rat KCNQ2 potassium channel | O88943 | CHO-K1 KCNQ2, FluxOR thallium flux, 20 min; active compounds read low | B-score at 10 µM | actives 1.1% (n = 310,000);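 active = fluorescence ratio B-score at most minus 3 library SDs, with starting brightness B-score within 2 library SDs, cut at about -5.5 in these data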
Target sequence (O88943 whole entry, looked up): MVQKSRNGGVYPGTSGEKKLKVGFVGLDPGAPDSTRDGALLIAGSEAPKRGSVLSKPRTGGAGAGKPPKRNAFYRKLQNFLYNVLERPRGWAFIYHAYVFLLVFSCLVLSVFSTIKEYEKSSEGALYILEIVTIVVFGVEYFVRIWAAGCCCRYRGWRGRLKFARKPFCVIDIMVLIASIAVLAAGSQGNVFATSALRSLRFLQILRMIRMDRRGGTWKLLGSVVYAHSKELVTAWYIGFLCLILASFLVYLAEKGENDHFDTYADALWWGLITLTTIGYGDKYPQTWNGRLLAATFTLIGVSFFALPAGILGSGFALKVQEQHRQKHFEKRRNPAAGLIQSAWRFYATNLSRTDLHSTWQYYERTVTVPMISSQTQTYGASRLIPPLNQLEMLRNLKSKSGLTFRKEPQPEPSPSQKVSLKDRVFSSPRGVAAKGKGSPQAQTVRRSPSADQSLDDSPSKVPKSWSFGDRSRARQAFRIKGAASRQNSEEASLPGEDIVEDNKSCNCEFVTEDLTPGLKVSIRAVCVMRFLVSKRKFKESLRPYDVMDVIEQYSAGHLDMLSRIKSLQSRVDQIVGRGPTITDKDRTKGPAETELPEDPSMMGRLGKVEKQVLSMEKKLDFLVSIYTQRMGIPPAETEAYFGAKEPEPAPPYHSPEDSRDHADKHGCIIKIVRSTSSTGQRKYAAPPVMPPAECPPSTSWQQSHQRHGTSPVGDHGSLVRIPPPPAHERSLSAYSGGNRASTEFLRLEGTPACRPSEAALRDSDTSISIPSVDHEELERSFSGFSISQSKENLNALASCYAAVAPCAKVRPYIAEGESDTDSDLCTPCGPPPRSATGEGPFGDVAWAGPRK
KCNQ2 enhance: enhances the rat KCNQ2 potassium channel; CHO-K1 KCNQ2, FluxOR thallium flux fluorescence; active compounds read high; actives 0.54% (n = 310,000); B-score at 10 µM; AID 2239;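 active = fluorescence ratio B-score at least 3 SD of library B-scores, with initial fluorescence B-score within 3 of them, cut at about 5.3 in these data; same plate scores as AID 2156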;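 also: B-score of peak minus minimum over baseline fluorescence ratio after K+ and Tl+ stimulus; positive B-score means potentiation of KCNQ2 with more thallium influx and brighter signal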
Kir21 confirm: confirmation of mouse Kir2.1 potassium channel inhibitors; shares compounds with KCNQ2 enhance; Kir2.1-expressing cells, FluxOR thallium flux fluorescence; active compounds read low; Tl flux remaining, % of negative control (active compounds read low), % at 10 µM; actives 41% (n = 2,300);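 active = Primary-screen hit whose thallium flux fell at least 3 control SD below untreated wells in both duplicates, with normal baseline fluorescence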;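 also: 0% = blank wells without stimulus and 100% = stimulated no-compound controls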
HEK293 ctr: alters thallium flux in parental HEK293 cells, Kir2.1 counter-screen. shares compounds with KCNQ2 enhance. FluxOR thallium flux fluorescence; 0% = unstimulated blank wells. FluxOR signal as % of negative control (100 = no effect), % at 10 µM. actives 19% (n = 2,300). AID 2105;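 active = dye signal at least 3 control SD above or below untreated wells in both duplicates, raw fluorescence within 3, either direction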;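 also: percent is based on the flux ratio of peak minus minimum fluorescence over baseline F0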
CHO-K1 Tl ctr: counter-screen for KCNQ2 potentiators: effect in parental CHO-K1 cells. AID 2282. shares compounds with KCNQ2 enhance. actives 43% (n = 1,200). activity increase over 3SD of controls, % at 10 µM. FluxOR thallium flux fluorescence; zero = vehicle mean+3SD, 100% = vehicle-minus-blank window;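 active = signal rise of at least 3 SD above the untreated control mean, in both duplicate wells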;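 also: counter screen of KCNQ2 potentiator hits so any rise reflects channel-independent effects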
KCNQ1 sel pot: tests whether KCNQ2 potentiators also act on human KCNQ1. AID 2283. activation over 3SD threshold, % at 10 µM. actives 28% (n = 1,200). CHO KCNQ1 stable, FluxOR thallium flux fluorescence; beyond 3SD, as % of vehicle-control signal. shares compounds with KCNQ2 enhance;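 active = fluorescence ratio rise of at least 3 SD of vehicle wells above their mean, in both replicate wells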;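 also: 0% = vehicle mean plus 3 SD and 100% = vehicle minus unstimulated blank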
KCNQ2 pot confirm: confirmation of rat KCNQ2 potassium channel potentiators; potentiation, less the hit threshold, % at 10 µM; CHO-KCNQ2 cells, FluxOR thallium flux fluorescence; shares compounds with KCNQ2 enhance; actives 68% (n = 1,200);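 active = fluorescence ratio rising 3 SD or more over the vehicle control mean in both replicates, plus primary screen hit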;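 also: peak minus minimum thallium fluorescence divided by baseline after K/Tl stimulus; 0% = vehicle mean plus 3 SD and 100% = vehicle minus unstimulated blank difference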
Kir21 spec: tests whether KCNQ2 potentiators also affect mouse Kir2.1. shares compounds with KCNQ2 enhance. HEK293 Kir2.1, FluxOR thallium flux fluorescence. activity over 3SD threshold, % at 10 µM. actives 2% (n = 1,200). AID 2345;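 active = fluorescence ratio rise of at least 3 SD above the vehicle-control mean, seen in both replicates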;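 also: 0% = vehicle mean plus 3 SD and 100% = vehicle minus no-stimulus blank window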
KCNQ2 W236L MoA: KCNQ2 potentiators acting on retigabine-insensitive rat KCNQ2 W236L mutant; shares compounds with KCNQ2 enhance; CHO KCNQ2-W236L, automated patch clamp current; current increase over 3SD of negative controls (%), active compounds read high, % at 25 µM; actives 10% (n = 940); AID 2558;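 active = current increase at least 3 SD of the untreated controls above them in both duplicate recordings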
An asterisk follows results filed as active; i = inactive; nt = no result shown.

SMILES	KCNQ2 block	KCNQ2 enhance	Kir21 confirm	HEK293 ctr	others
O=C(NC1CCCCCCC1)c1cc(-c2ccccn2)nc2ccccc12	i	nt	nt	nt
COc1ccc(CN(C(=O)c2oc3cc(C)ccc3c2C)C2CCS(=O)(=O)C2)cc1OC (stereo not drawn)	i	nt	nt	nt
CN(CC(=O)Nc1ccc(F)c(F)c1F)C(=O)CCc1nc2sc3c(c2c(=O)[nH]1)CCCC3	i	0.12	nt	nt
Cc1cc(C)nc(/N=C(\N)Nc2ccc(C(C)C)cc2)n1	i	5.5*	i	i	CHO-K1 Tl ctr=100*;KCNQ1 sel pot=-15;KCNQ2 pot confirm=-17;Kir21 spec=-42
Cc1ccc(CNC(=O)NCc2ccccc2)cc1	i	1.7	nt	nt
CC(C)(C)C(=O)NC(=S)NNC(=O)c1sc2ccccc2c1Cl	i	12	nt	nt
O=C(N/N=C/c1ccc(-c2ccc(S(=O)(=O)Nc3ncccn3)cc2)o1)c1cc2ccccc2cc1O	i	5.5*	i	i	CHO-K1 Tl ctr=-2;KCNQ1 sel pot=-30;KCNQ2 pot confirm=-7;Kir21 spec=-16
CC(C)(C)CC(=O)Nc1ccc(Nc2ccccc2)cc1	i	6.3*	i	i	CHO-K1 Tl ctr=133*;KCNQ1 sel pot=-21;KCNQ2 pot confirm=16*;Kir21 spec=-40;KCNQ2 W236L MoA=i
Cc1c(C(=O)N2CCOCC2)sc(NC(=O)CCl)c1C#N	i	1.8	nt	nt
COc1ccc(CCNC(=O)c2ccc(CS(=O)Cc3ccc(Cl)cc3)o2)cc1OC (stereo not drawn)	i	0.64	nt	nt
CC(=O)Nc1ccc(S(=O)(=O)NCc2ccc3[nH]c(C)cc3c2)cc1	i	5.4*	i	i	CHO-K1 Tl ctr=3.8*;KCNQ1 sel pot=-6;KCNQ2 pot confirm=-18;Kir21 spec=-36
COc1ccc(CNC(=O)C(c2ccccc2F)N(C(=O)c2csnn2)C2CC2)cc1 (stereo not drawn)	i	0.97	nt	nt
Cc1snnc1C(=O)NC(=S)Nc1ccccc1	i	6*	i	239%*	CHO-K1 Tl ctr=-22;KCNQ1 sel pot=-14;KCNQ2 pot confirm=34*;Kir21 spec=-17;KCNQ2 W236L MoA=i
N#CC1=C(N)N(c2ccccc2)C(c2ccco2)C1(C#N)C#N (stereo not drawn)	i	nt	nt	nt
COC(=O)C1=C(C)N(Cc2ccccc2)C(=NCCCCO)N[C@H]1c1ccccc1	i	nt	nt	nt
CNC(=O)CSc1nnc(-c2ccncc2)n1Cc1ccccc1	i	nt	nt	nt
CC(C)C(NC(=O)c1ccc(C(C)(C)C)cc1)C(=O)NCC1(N(C)C)CCCCC1 (stereo not drawn)	i	1.9	nt	nt
CCOc1ccc(CNC(=O)c2ccc3c(c2)N(CC)CCS3)cc1	i	nt	nt	nt
CCc1ccc(C(=O)CSC2=C(C#N)C(c3ccco3)C(C(C)=O)=C(C)N2)cc1 (stereo not drawn)	i	9.8*	i	i	CHO-K1 Tl ctr=113*;KCNQ1 sel pot=-11;KCNQ2 pot confirm=-5;Kir21 spec=-24
Oc1ccc(Br)cc1-c1n[nH]c(=S)n1Cc1ccccc1	i	11*	nt	nt	CHO-K1 Tl ctr=-1;KCNQ1 sel pot=28*;KCNQ2 pot confirm=26*;Kir21 spec=-86
COc1ccc(C(=O)CN2Cc3ccccc3C2=N)cc1	i	0.08	24%*	i
Oc1ccc(Br)cc1C=Nc1ccc(Cl)cc1	i	2.2	nt	nt
Cc1c(-c2ccccc2)nc2ccccc2c1C(=O)O	i	2.1	nt	nt
COc1ccc2c(c1)C(c1ccc(Cl)cc1)NC(=O)C2 (stereo not drawn)	i	1.2	nt	nt
O=C(CC(=O)c1cc(Cl)ccc1O)c1ccccc1	i	5.3*	i	130%*	CHO-K1 Tl ctr=-5;KCNQ1 sel pot=-16;KCNQ2 pot confirm=-3;Kir21 spec=-14;KCNQ2 W236L MoA=i
SMILES	KCNQ2 block	KCNQ2 enhance	Kir21 confirm	HEK293 ctr	others
NC(=O)c1c(/N=C/c2cccs2)sc2c1CCCC2	i	0.46	nt	nt
Cc1cccc(CNC(=O)Cn2ccc3cc(S(=O)(=O)N4CCCC4)ccc32)c1	i	0.15	nt	nt
Fc1ccc(Cn2cccc2C2=NC(c3ccccc3)CO2)cc1 (stereo not drawn)	i	nt	nt	nt
O=C(CCC1CCCCC1)NCc1cccs1	i	7.4*	i	i	CHO-K1 Tl ctr=54*;KCNQ1 sel pot=-12;KCNQ2 pot confirm=15*;Kir21 spec=-22;KCNQ2 W236L MoA=i
CCc1c(C(=O)NNC(=S)Nc2ccc(S(=O)(=O)Nc3ncccn3)cc2)csc1C	i	nt	nt	nt
COCCCNC(=O)C(C)N1c2cccc3cccc(c23)S1(=O)=O (stereo not drawn)	i	2.1	nt	nt
CC(C)(C)OC(=O)NCCc1nnc(SCc2ccccc2Cl)o1	i	nt	nt	nt
O=C(NCc1cccc(F)c1)C1CCC(=O)N(C2CC2)C1 (stereo not drawn)	i	nt	nt	nt
O=[N+]([O-])c1c(NCCO)cc(N2CCCCCC2)c2nonc12	i	nt	nt	nt
Cc1ccc(C(=O)NCCN2C3=NC[C@@H](Cc4ccccc4)N3C[C@H]2Cc2ccc(O)cc2)cc1Br	i	nt	54%*	i
Cc1cccn2c(/C=N/OCc3cccc(F)c3)c(-c3ccc(Cl)cc3)nc12	i	nt	nt	nt
COc1cccc(NC(=O)CN(C)C(=O)C2CCN(C(=O)c3ccccc3C)CC2)c1	i	0.16	nt	nt
CCc1nc(Nc2ccc3c(c2)OCCO3)c2oc3ccccc3c2n1	i	nt	nt	nt
COc1ccc(C(C)NC(=O)CC23CC4CC(CC(C4)C2)C3)cc1 (stereo not drawn)	i	5.7*	i	i	CHO-K1 Tl ctr=-11;KCNQ1 sel pot=-10;KCNQ2 pot confirm=-3;Kir21 spec=-52;KCNQ2 W236L MoA=i
O=C(/C=C/c1ccccc1Cl)c1ccc(O)cc1	i	nt	nt	nt
COC(CNC(=O)CCc1c(C)nc2c(c(C)nn2-c2ccc(C)cc2)c1C)OC	i	0.93	nt	nt
O=C(NC1CC2CCCC(C1)N2C(=S)NCCc1ccccc1)C1CC1 (stereo not drawn)	i	nt	nt	nt
CC(Sc1nnc2ccccn12)C(=O)NCc1ccc2c(c1)OCO2 (stereo not drawn)	i	nt	nt	nt
CN(C(=O)CSc1cc(C(=O)c2nccn2C)c2ccccc2n1)c1ccccc1	i	0.01	nt	nt
Cc1occc1C(=O)Nc1cccc2ccccc12	i	11*	i	i	CHO-K1 Tl ctr=11*;KCNQ1 sel pot=-16;KCNQ2 pot confirm=56*;Kir21 spec=-38;KCNQ2 W236L MoA=i
CSCCC(NS(=O)(=O)c1ccc(C)cc1)C(=O)N1CCN(C(c2ccccc2)c2ccccc2)CC1 (stereo not drawn)	i	nt	nt	nt
NC(N)=N/N=C/c1ccccc1	i	nt	nt	nt
CC(C)(Oc1ccc(Cl)cc1)C(=O)OCC(=O)NCCc1ccccc1	i	1.8	62%*	i
Cc1ccc2c(c1)cc(CN(CCc1ccccc1)C(=O)N1CCOCC1)c1nnnn12	i	nt	nt	nt
